100 compounds from PubChem BioAssay AID1259374 (The Scripps Research Institute Molecular Screening Center, 2018) can be followed below.

SMILES strings stand for the structures. In all, about 650,000 compounds went through this assay and about 5,900 (0.91%) were called active. Shown is part of a subset that was picked to be rich in actives. Unmarked numbers belong to inactive results. Cut-off read from the data, not from the text of the source: active = inhibition above about 50%; inactive = the rest.

One may read the inhibition as the drop in the measured response relative to a control, in per cent.

The assay deals with Microphthalmia-associated transcription factor (Homo sapiens) (UniProt O75030). In words: MITF inhibitors, primary screen, biochemical, AlphaScreen, human (AID 1259374).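 Note: 0% = vehicle wells with protein.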 Particulars: AlphaScreen MITF homodimerization, bead proximity signal; at 2.6 µM; active compounds read high. (In Alpha technology, singlet oxygen from a donor bead excites a nearby acceptor bead.)
Microphthalmia-associated transcription factor (Homo sapiens), sequence (O75030 whole entry, looked up): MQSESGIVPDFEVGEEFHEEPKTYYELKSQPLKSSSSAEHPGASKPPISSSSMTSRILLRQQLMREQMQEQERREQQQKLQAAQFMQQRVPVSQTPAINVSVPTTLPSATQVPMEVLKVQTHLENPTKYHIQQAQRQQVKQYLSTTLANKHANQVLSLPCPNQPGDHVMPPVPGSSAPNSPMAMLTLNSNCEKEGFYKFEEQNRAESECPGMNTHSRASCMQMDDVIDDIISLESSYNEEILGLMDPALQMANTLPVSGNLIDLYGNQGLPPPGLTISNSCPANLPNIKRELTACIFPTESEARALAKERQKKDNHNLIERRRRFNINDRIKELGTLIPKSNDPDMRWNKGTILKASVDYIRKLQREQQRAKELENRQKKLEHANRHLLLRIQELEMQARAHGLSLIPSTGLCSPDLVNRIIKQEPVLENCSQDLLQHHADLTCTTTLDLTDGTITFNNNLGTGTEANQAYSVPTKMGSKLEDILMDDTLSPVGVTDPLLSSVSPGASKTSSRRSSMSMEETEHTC
For `Cc1cccc(C(=S)N2CCOCC2)c1`, the inhibition is -19.2%.

On to `Cc1ccc(NC(=O)CNCCCSc2ccccc2)cc1C`, for which the inhibition was 75.4% (active). For `COc1cccc(CN2CCC(C(=O)NCCc3ccccc3)CC2)c1`, the inhibition is 54.9% (active).

As for `O=C1OCCN1c1ccc(Nc2nccc(-c3cc(N4CCOCC4)cc([N+](=O)[O-])c3)n2)cc1`, the inhibition is 0.11%. The same measure for `COc1ccc(CN2CCN(Cc3ccccc3C(F)(F)F)CC2)cc1OC`: 75.6% (active); for `COC(=O)c1ccc(C2C(C(=O)OCCOc3ccccc3)=C(C)NC3=C2C(=O)CCC3)cc1` (stereo not given): 0.05%. For the compound `CCCNC(=O)Cc1ccc(-n2c(=O)c3ccccc3n(CC(=O)NC3CCCCC3)c2=O)cc1`, the inhibition is -13.8%. As for `O=[N+]([O-])c1ccccc1S(=O)(=O)N1CCN(C2Cc3ccccc3C2)CC1`, the inhibition is 52.9% (active). For `O=C(N/N=C/c1ccc([N+](=O)[O-])cc1)c1cccc(I)c1`, the inhibition is 10.1%.

Turning to `CCCOc1ccc(C2C(=O)N(C3CCCCCC3)CC(=O)N2CC2COc3ccccc3O2)cc1OC` (stereo not given), the inhibition was 14.9%.

On to `O=C(c1ccc2c(c1)OCO2)N1CCCCC1c1nc2ccccc2[nH]1` (stereo not given), for which the inhibition was 10.6%.

`CCc1ccccc1OCCCN1CCOCC1`: the inhibition is 38.5%.

Regarding `C/C(=N\NC(=O)C(O)(c1ccccc1)c1ccccc1)c1ccccc1O`, the inhibition was -4.23%.

With `CCN(CC)C(=O)C(Cc1ccccc1)NCC(=O)Nc1ccc(C)cc1` (stereo not given), the inhibition was 10.3%. Turning to `O=C1c2ccccc2C(=O)N1CCSc1nc2sc3c(c2c(=O)n1-c1ccccc1)CCCC3`, the inhibition was -1.49%. As for `C#CC(C)(C)OC(=O)C1C2C=CC(C2)C1C(=O)O` (stereo not given), the inhibition was 21.6%. Regarding `Oc1c(CN2CCOCC2)ccc(CN2CCOCC2)c1O`, the inhibition is 52% (active). Regarding `NCC1CCN(Cc2ccccc2Cl)CC1`, the inhibition is 21.9%. Turning to `Clc1ccc(-c2cc(NCCCn3ccnc3)ncn2)cc1`, the inhibition was 14.7%. For the compound `CCOc1cc(C2C3=C(CCCC3=O)N(CC)C3=C2C(=O)CCC3)cc(Cl)c1O`, the inhibition was 3.45%.

As to `O=C(Nc1ccc2c(c1)OCO2)C(c1ccccc1)N(Cc1ccccc1)Cc1ccccc1` (stereo not given), the inhibition was 75.7% (active). To `O=C(Nc1ccc(Cl)c(Cl)c1)C1C2C=CC3(O2)C1C(=O)N(Cc1cccs1)C3C(=O)NC1CCCCC1` (stereo not given) belongs 6.14%. As for `C=CCNCCOCCOc1cc(C)ccc1C(C)(C)C`, the inhibition is 65.6% (active). As for `COc1ccc(C2=NN(c3nc(-c4ccccc4)c4cc(Cl)ccc4n3)C(c3ccc([N+](=O)[O-])cc3)C2)cc1` (stereo not given), the inhibition was -4.92%.

`CC(C)c1cc(Br)ccc1OCCOCCN1CCN(C)CC1`: the inhibition is -24.1%. For `CCCCOc1ccc(OC(=O)c2ccc(-c3ccc(CC)cn3)cc2)cc1`, the inhibition is -0.56%. Regarding `Cc1ccc(N2C(=O)NC(=O)/C(=C\c3ccc(I)o3)C2=O)cc1C`, the inhibition is 41.7%. `CC(C)CCN1CCNC(=O)C1CC(=O)N1CCCO1` (stereo not given): the inhibition was 1.48%.

On to `CC(C)(C)n1nnnc1C(c1ccc(Cl)cc1)N1CCSCC1` (stereo not given), for which the inhibition was -19.9%. For `O=C(O)C1Nc2ccc(Cl)cc2C2C=CCC12` (stereo not given), the inhibition is 77% (active).

In the case of `O=C1NC(c2ccccc2[N+](=O)[O-])C(C(=O)c2cccs2)C(O)(C(F)(F)F)N1` (stereo not given), the inhibition was 58.9% (active). `Cc1cccc(N2C(=O)NC(=O)/C(=C\c3ccc(I)o3)C2=O)c1C`: the inhibition was 57.8% (active). For `COc1cccc2c1OC1(CCN(C(=O)Cc3cccs3)CC1)OC2`, the inhibition was 0.59%. In the case of `CCc1ccc(NC(=O)CS(=O)CC(=O)NCCCc2ccccc2)cc1` (stereo not given), the inhibition was 60.7% (active). Regarding `CC(C)[C@@H](CO)Nc1ccc2ncc(-c3ccccc3F)n2n1`, the inhibition is -14.3%. In the case of `CCOc1ccccc1N1C(=O)c2nccnc2C1=O`, the inhibition was 1.76%. For `COC(=O)CCS(=O)(=O)c1ccc(C(=O)O)cc1N`, the inhibition is -6.29%.

On to `Cc1ccccc1NC(=O)NCCOc1cc(N2CCCC2)ncn1`, for which the inhibition is 63.9% (active). Consider `O=C(COc1ccc(Cl)cc1Cl)Nc1ccc(Br)cn1`, for which the inhibition was 9.36%. As for `CCN1CCN(CC(=O)c2cc(OC)c(OC)c(OC)c2)CC1`, the inhibition was 6.5%. With `CCCCSc1nnc(CNC(=O)Cc2ccccc2)n1-c1ccc(Cl)c(Cl)c1`, the inhibition is 15.1%.

For `CCCS(=O)(=O)N1CCN(Cc2ccccc2Br)CC1`, the inhibition is 58.2% (active).

On to `Cc1nc(NCCCN2CCOCC2)cc(-c2ccccn2)n1`, for which the inhibition was 12.2%. Regarding `COc1ccc(OC)c(-n2nnnc2SCC(=O)N2CCc3ccccc32)c1`, the inhibition is 9.95%. In the case of `Nc1c(C(=O)Nc2ccccc2)nnn1Cc1ccc(F)cc1`, the inhibition was 3.54%.

Consider `COCCn1c(=S)[nH]c2cc(C(=O)NCCC3=CCCCC3)ccc2c1=O`, for which the inhibition was 0.32%. With `O=C(Nc1cncc(-c2ccncc2)c1)C1COc2cc3ccccc3cc2O1` (stereo not given), the inhibition was 3.75%. As to `O=C1NC(c2cccs2)C(C(=O)c2cccnc2)C(O)(C(F)(F)F)N1` (stereo not given), the inhibition is -3.66%. The same measure for `Cc1ccc(C23CC4CC(CC(C(=O)NCC(=O)NN)(C4)C2)C3)cc1`: -4.06%; for `COc1ccc(C(CNCc2cc(=O)oc3cc4c(cc23)CCC4)N2CCOCC2)cc1` (stereo not given): 85.3% (active). Turning to `COc1cc(/C=C2/NC(=O)N(c3ccccc3)C2=O)cc(OC)c1O`, the inhibition is -14.5%. Turning to `C/C(=N\Nc1ccc(Cl)c(C(=O)O)c1)c1ccc([N+](=O)[O-])cc1`, the inhibition is 0.79%. As to `COc1ccccc1-c1nnc(SCCN2CCOCC2)n1C`, the inhibition was 0.66%.

On to `O=[N+]([O-])c1cccc(C(c2nnnn2-c2cccc(Cl)c2)N2CCCCC2)c1` (stereo not given), for which the inhibition is 7.91%. As for `CN1C(=O)CSC1=Nc1ccc(Cl)c(Cl)c1`, the inhibition is -5.98%. Regarding `COc1ccc(CN2CCC3(CC2)c2ccccc2[C@@H](NC(=O)CSC)[C@@H]3OC)cc1`, the inhibition was 5.12%. Turning to `CC(C)CC(C(=O)O)N1C(=O)c2ccccc2C1=O` (stereo not given), the inhibition was 6.74%. As for `CC1=C(C#N)C(=O)NC(=O)/C1=C\c1ccc(-c2ccc(Cl)c(C(=O)O)c2)o1`, the inhibition is 77.7% (active). Consider `COc1ccc(CN2CCc3nnc(C4CCCO4)n3CC2)c(OC)c1OC` (stereo not given), for which the inhibition is -1.23%. To `COCCN1Cc2cccc(C(=O)Nc3cccc(F)c3)c2C1=O` belongs -5.68%; to `CCOc1cc(/C=C2\NC(=S)NC2=O)cc(Br)c1OC`, 19.5%. Regarding `S=c1[nH]nc(COc2cccc(Br)c2)n1-c1ccccc1`, the inhibition is 4.84%. For `CCN1CCN(Cc2c(O)ccc3c2O/C(=C\c2cc(OC)ccc2OC)C3=O)CC1`, the inhibition is -14.3%. `Clc1ccc(CN2CCOCC2)c(Cl)c1`: the inhibition is 43.8%. To `COc1cc(Nc2nc(Nc3cc(OC)c(OC)c(OC)c3)c3[nH]cnc3n2)cc(OC)c1OC` belongs -7.41%; to `CC(C)C(Nc1nc(N2CCC[C@H]2C(=O)O)ccc1[N+](=O)[O-])C(=O)O` (stereo not given in full), 4.19%. Regarding `CCCCNC(=S)N/N=C/c1ccccc1OCC(=O)O`, the inhibition is -2.56%.

As for `CCOc1cc(/C=N/NC(=O)CC(=O)NCC(C)C)ccc1O`, the inhibition was 14.6%. In the case of `COc1cccc(OC)c1C(=O)Nc1ccc(Cl)cn1`, the inhibition was -14.5%.

For the compound `C=CCNC(=O)c1cc2cc(Cl)ccc2oc1=O`, the inhibition was 12.4%. As for `COc1ccc(S(=O)(=O)N(C)CC(=O)Nc2ccc(F)cc2F)cc1OC`, the inhibition was -13.8%. To `O=C(NCCc1ccccc1)c1ccc(Cn2c(=S)[nH]c3cc4c(cc3c2=O)OCO4)cc1` belongs 13.8%; to `CC(C)CO/N=C1\C[C@@H](O)[C@@H](O)[C@@H]2[C@@H]3C(=O)N([C@@H](C)c4ccccc4)C(=O)[C@@H]3CC[C@@H]12`, 114% (active). The same measure for `COc1ccc(-c2nc(Nc3cc(OC)c(OC)c(OC)c3)c3[nH]cnc3n2)cc1`: 63.2% (active).

Take `Cc1ccc(C(C)C)c(OCCN2CCNCC2)c1`: the inhibition is 74.9% (active). Regarding `COc1ccc(NC(=O)NN2CCN(C)CC2)c(OC)c1`, the inhibition is -3.56%. Consider `COc1cccc(-c2nc3cnccn3c2NC(C)(C)C)c1OC`, for which the inhibition is -9.88%. Consider `CCC1(CC)Cc2ccccc2C(c2c(C)[nH]n(-c3ccccc3)c2=O)=N1`, for which the inhibition is 23.6%. To `COc1ccc(CNC(=O)CC(C)C)cc1` belongs 4.41%.

Regarding `CCCCC(=O)Nc1nc(-c2ccc(I)cc2)cs1`, the inhibition is -1.42%. Turning to `CC(C)n1cnc2c(NCc3cccc(C(F)(F)F)c3)nc(Nc3ccncn3)nc21`, the inhibition was 12.6%. `O=S(=O)(NC1CCCC1)c1ccc(-c2ccc(S(=O)(=O)NC3CCCC3)cc2)cc1`: the inhibition was -2.79%. As for `Cc1c(C(=O)N2CCN(c3ccc(F)cc3)CC2)sc2ncn(CC(=O)N3CCC(C)CC3)c(=O)c12`, the inhibition is 9.34%. In the case of `Cc1ccccc1CN1CCC(N2CCCCC2)CC1`, the inhibition was 32.6%. Consider `CCNC(=O)CSc1ccc(C)cc1`, for which the inhibition was 1.07%. Consider `COc1ccc(N2CCN(Cc3coc4ccc(Cl)cc4c3=O)CC2)cc1`, for which the inhibition is 10.4%. In the case of `O=C1C(=O)N(Cc2cccnc2)C(c2cccnc2)/C1=C(/O)c1ccccc1` (stereo not given), the inhibition was 5.16%. As for `O=C(Nc1ccc(F)cc1F)c1cc([N+](=O)[O-])ccc1Cl`, the inhibition is -3.07%.

Turning to `N#CC1=C(N)N(c2sc3c(c2C#N)CCCC3)C2=C(C(=O)CCC2)C1c1ccc(Br)s1` (stereo not given), the inhibition was 13.4%. In the case of `Cc1cc(S(=O)(=O)NCc2ccc3c(c2)OCO3)ccc1-n1cnnn1`, the inhibition was 11.8%. The same measure for `COc1cccc(N2C(=O)CC(N3CCN(C)CC3)C2=O)c1` (stereo not given): 5.95%; for `CCOc1cccc(C2C(C(=O)OCCOc3ccccc3)=C(C)NC3=C2C(=O)CCC3)c1` (stereo not given): 59.2% (active). Consider `Cc1cc(C)cc(N(CC(=O)NC2CCCC2)C(=O)CCC(=O)Nc2cc(C)on2)c1`, for which the inhibition was 5.39%. To `COC(=O)c1ccccc1NC(=O)c1cc2c(=O)oc3ccccc3c2s1` belongs -9.64%.

In the case of `Cc1cc2c(cc3c(=O)n(CC(=O)N4CCCCCC4)nc(C)n32)s1`, the inhibition is 19.7%. Regarding `O=Cc1ccc(OCc2ccc([N+](=O)[O-])cc2)c(I)c1`, the inhibition was 9.55%. As for `COCCCN1C(=O)c2cccc3c(C(=O)c4ccccc4)ccc(c23)C1=O`, the inhibition is 64.3% (active). To `O=c1cc(Cc2n[nH]c(=S)n2-c2ccc(F)cc2)[nH]c(=O)[nH]1` belongs 8.67%; to `COc1cc(CN2CCOCC2)cc(OC)c1OC`, 5.88%. Take `Cc1nc2c(ccc3nc(NC(=O)c4ccc([N+](=O)[O-])o4)sc32)s1`: the inhibition was -9.59%.
